From the supplement of paper PMC11417369
± gives the standard deviation of the averaged measurements. The full ranking holds about 25,000 sequences; the median of “ln(normalized median fluorescence intensity)” is about 7.9, and the highest 2% start at about 11. The list comes from a sample in which the highest values are over-represented; it also holds similar and randomly drawn sequences.

Tested on: PfAP2-I AP2 domain 3 (GST-tagged)
Test: gcPBM binding intensity (ln(normalized median fluorescence intensity)); higher = stronger DNA binding
How it was run: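 Binding of GST-tagged P. falciparum DNA-binding domains, expressed in E. coli and used at about 25 μg on average, was carried out for 1 h in 1× PBS containing 1% milk, 0.2 mg/ml BSA, 0.5% salmon testes DNA and 0.03% Triton X-100. The target was an Agilent 4 × 180k array of primer-extended double-stranded 36-bp intergenic genomic probes plus negative controls, read with Alexa488 anti-GST antibody at 488 nm. Binding intensity is the highest Masliner-normalised natural-log median intensity across replicate spots of either probe orientation.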

| Sequence | gcPBM binding intensity (ln) |
| --- | --- |
| CCTATCCAGACATATACACACATATCTATTTATATA [CACACA_site5001] | 8.01 ± 0.57 |
| TGTATAAATATAATCACACATATATATATATATATA [CACACA_site4365] | 9.32 ± 0.53 |
| ATAATAAAATAAATCACACATAATATAATGTAATAT [CACACA_site6144] | 7.54 ± 0.54 |
| TATAGATACACTTTGTGTACATAAAAATTGTATTAA [XGTACX_site7137] | 7.66 ± 0.29 |
| TATAAGAATGACAAGTGTACATATCAAATATATTAG [XGTACX_site7113] | 7.77 ± 0.38 |
| ATAAAGATTAACAAAGTGCATTTATATATATAATCT [GTGCAC_site9407] | 9.865 ± 0.092 |
| TACAAATTTATATAAAGTACAAAAAATAATAAAAAT [XGTACX_site7355] | 8.1 ± 0.52 |
| CCATTTGATAATAATGCACACCACATATATTTATAT [CACACA_site9002] | 11 ± 0.4 |
| TATGTTTGTGTATATATTTATTTTTATGTAATTATA [GTGCAC_negctrl_site219] | 7.75 ± 0.45 |
| TGAATCAATTGTTGCTGTACATAAGGTATACAATAA [XGTACX_site5127] | 7.97 ± 0.52 |
| ATTGTTCTATGATTTGTACACACTTTTTTTTAAAAT [CACACA_site2825] | 8.43 ± 0.46 |
| TATCAATATTAAAAAGTGCAAAATAAAATATAAAAT [GTGCAC_site9486] | 10.7 ± 0.23 |
| ACGTTACATACATATACACACACATATATATATATA [CACACA_site8203] | 9.22 ± 0.39 |
| AAAATTTAATATAATGCACACATAAAAAAAAAATCA [CACACA_site7882] | 11.2 ± 0.76 |
| AAAAAAAATAAAATGAATAAATAAGAATTACATATT [CACACA_negctrl_site863] | 7.39 ± 0.65 |
| CATATTATTATTTTGGTGCATACTTATATATATTTT | 9.53 ± 0.085 |
| GTAGGCATTAAAAAATGTACAAAATATTATGAATTG [XGTACX_site1615] | 7.65 ± 0.55 |
| TTTATTTGTGCATATACACACTTAAATATGTTTATT [CACACA_site7772] | 9.405 ± 0.035 |

| Sequence | gcPBM binding intensity (ln) |
| --- | --- |
| TATATTATATATATGTGTACATATAAATGTAACAAA [XGTACX_site5025] | 7.67 ± 0.34 |
| AAAACACAATTTATTACACACATATATTATAGATTA [CACACA_site6780] | 7.61 ± 0.68 |
| ATAATATTTTAATGCACACACACAAAAAAAAAAAAA [CACACA_site2891] | 11.2 ± 0.61 |
| TAAATGAGAAGGACTGCACACTAAAATGGAAGGAGA [CACACA_site8449] | 8.23 ± 0.71 |
| CAATGCAAGGCTTAAAAAAATGGGCATATTATATAT [GTGCAC_negctrl_site304] | 7.79 ± 0.83 |
| TTGTTCTATATATATGCATGCACGTATGTTAAATTA [TGCATGCA_site659] | 11.3 ± 0.23 |
| TTTCTCCATATTAAAGTGCATTAATAACAAAAATAA [GTGCAC_site9934] | 11.4 ± 0.81 |
| TACAAATATATAAAATGTACATATATATACATATTA [XGTACX_site3029] | 7.46 ± 0.27 |
| CCATTATACACAATATGTACATATATATAATCATTT [XGTACX_site7942] | 8.04 ± 0.43 |
| ATTTTAAAAAGGATAGTGCAAATGTTAAAATAGGAC | 10.6 ± 0.3 |
| ATATATATATATATAGTGCATAATGTTTTAATAGAT | 11 ± 0.33 |
| ATGTAGAAGTAATGCACACATATGTATTTATATATA [CACACA_site5391] | 10.9 ± 0.68 |
| GAAATTTGTTATTGCACACAAATTTTTCTTTTTTTA [CACACA_site2339] | 10.14 ± 0.028 |
| TTTTGTTATTTTTTAGTGCATATAAAGGTTGTTAAG | 10.7 ± 0.4 |
| ACAATGTCATTTGCTAGTACGCATATTGGTTGTAAA [XGTACX_site8924] | 7.76 ± 0.24 |
| ATATATATATATGCATGTACATATATTTGTTATATC [XGTACX_site3197] | 9.22 ± 0.27 |
| TTTAAATATAATTGGAGTACTTATAATATATATATA [XGTACX_site7247] | 8.97 ± 0.12 |
